Inconclusive results are not listed. Activity calls are given as the source filed them. Calls follow the shape of the dose curve; as a rule, active = well fitted curve in the direction sought with a large enough effect; inconclusive = small, poorly fitted or top-dose-only effect, or another doubt; inactive = no such curve, though single readings can be large; an effect the other way counts as inactive or inconclusive.
Experiments:
[1] = qHTS for inhibitors of adenylyl cyclases using a fission yeast platform: a pilot screen against the NCATS LOPAC library (AID 1347410);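 also: plate controls were DMSO vehicle for no effect and DPI positive control for full effect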
Method in brief: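 Inhibition of GNAS-stimulated AC9 activity in S. pombe was inferred from derepression of a PKA-repressed fbp1-GFP reporter, measured as cytometric fluorescence after 18 h at 30C with compounds at up to 57 µM.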

[2] = molecular target: Protein phosphatase 1D (Homo sapiens) (UniProt O15297); assay: RapidFire Mass Spectrometry qHTS Assay for Modulators of WT P53-Induced Phosphatase 1 (WIP1) (AID 1347424);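 also: amount of dephosphorylated VEPPL-S-QETFS peptide product formed by WIP1; series mostly up to about 63 µM; plate controls were DMSO wells for no effect and GSK830371 inhibitor control at 10 µM for full effect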
Sequence of Protein phosphatase 1D (Homo sapiens) (O15297 whole entry, looked up): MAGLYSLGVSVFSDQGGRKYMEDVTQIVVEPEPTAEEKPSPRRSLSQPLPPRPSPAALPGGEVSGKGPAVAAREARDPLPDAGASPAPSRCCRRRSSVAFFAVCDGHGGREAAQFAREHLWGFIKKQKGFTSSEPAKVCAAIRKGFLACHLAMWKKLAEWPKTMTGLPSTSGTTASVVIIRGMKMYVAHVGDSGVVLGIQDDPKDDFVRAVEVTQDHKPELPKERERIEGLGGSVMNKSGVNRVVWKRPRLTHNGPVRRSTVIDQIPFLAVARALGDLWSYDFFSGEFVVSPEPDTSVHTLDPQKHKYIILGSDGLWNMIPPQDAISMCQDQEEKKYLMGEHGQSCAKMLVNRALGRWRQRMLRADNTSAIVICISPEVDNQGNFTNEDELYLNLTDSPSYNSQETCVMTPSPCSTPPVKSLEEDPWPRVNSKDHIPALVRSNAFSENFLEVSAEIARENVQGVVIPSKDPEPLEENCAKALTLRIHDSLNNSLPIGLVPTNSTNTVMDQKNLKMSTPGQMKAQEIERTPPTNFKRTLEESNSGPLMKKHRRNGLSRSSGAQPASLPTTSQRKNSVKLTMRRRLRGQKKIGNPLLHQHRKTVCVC
Method in brief: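 RapidFire mass spectrometry measured dephosphorylated peptide after 5 min room-temperature reaction of 2 uM VEPPL-pS-QETFS with 10 nM WIP1 (50 mM Tris-HCl pH 7.5, 30 mM MgCl2, 0.1 mM EGTA, BSA), following 1 hr compound preincubation; 1 uM isotope-labelled product standard.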

[3] = molecular target: Protein phosphatase 1D (Homo sapiens) (UniProt O15297); assay: Rhodamine-PBP qHTS Assay for Modulators of WT P53-Induced Phosphatase 1 (WIP1) (AID 1347425); also: % of control where 0% means no effect
Method in brief: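 WIP1 (5 nM final) was preincubated with compound for 1 hour at room temperature. It then dephosphorylated 10 uM VEPPL-pS-QETFS peptide in Tris-HCl pH 7.5 with 30 mM MgCl2. Released Pi was detected by 10 uM Rh-PBP fluorescence (ex 525/em 598 nm) read at 1-min intervals for 11 min, as delta f1 - f0.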

[4] = Validation qHTS assay for inhibitors of Activation Induced Cytidine Deaminase (AID): UDG Counterscreen signal (AID 1347427); also: 0% is about no effect
Method in brief: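 Fluorescence at 560 nm excitation, 665 nm emission reports UDG signal after 250 mM NaOH (2x) addition and 30 min. Enzymes (AID 1 uM, UDG 2 U/mL, at 4/3x) preincubated 10 min with compound, then 4 h with 4x 250 nM DJC20/DJC23 substrate at room temperature.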

[5] = molecular target: Single-stranded DNA cytosine deaminase (Homo sapiens) (UniProt Q9GZX7); assay: Validation qHTS assay for inhibitors of Activation Induced Cytidine Deaminase (AID): AID signal (AID 1347429); also: % is scaled to controls: 0 for no effect and ±100 for the full control effect
Sequence of Single-stranded DNA cytosine deaminase (Homo sapiens) (Q9GZX7 whole entry, looked up): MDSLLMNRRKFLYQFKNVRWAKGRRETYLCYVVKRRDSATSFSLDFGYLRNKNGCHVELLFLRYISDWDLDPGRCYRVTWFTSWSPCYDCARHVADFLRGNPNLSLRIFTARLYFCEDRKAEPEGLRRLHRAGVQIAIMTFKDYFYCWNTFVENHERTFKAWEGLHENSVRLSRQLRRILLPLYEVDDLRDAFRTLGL
Method in brief: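 Steps: dispense AID with UDG; pin-transfer compound up to 114 uM final; add DJC20/DJC23 substrate and hold 4 hr at room temperature; add NaOH, hold 30 min; read FRET signal (540/590 nm).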

[6] = Primary qHTS for inhibitors of La Crosse Virus (LACV) - induced cell death in SH-SY5Y cells (AID 1508616);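 also: top concentration of the series differs between compounds; 0% = infected DMSO wells and 100% = uninfected DMSO wells; higher means more rescue of cells from virus-induced death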
Method in brief: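 SH-SY5Y, 6000 cells/well; cpd via pin tool in DMSO; LACV 0.01 MOI; 6 d 37C 5% CO2; ATPLite, 5 min RT; luminescence normalized to ±virus DMSO controls.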

[7] = molecular target: Calcium and integrin-binding protein 1 (Homo sapiens) (UniProt Q99828); assay: Validation qHTS for Identification of Calcium Integrin Binding protein 1 (CIB1) Competitor (AID 1508618); also: % is scaled to controls: 0 for no effect and ±100 for the full control effect
Sequence of Calcium and integrin-binding protein 1 (Homo sapiens) (Q99828 whole entry, looked up): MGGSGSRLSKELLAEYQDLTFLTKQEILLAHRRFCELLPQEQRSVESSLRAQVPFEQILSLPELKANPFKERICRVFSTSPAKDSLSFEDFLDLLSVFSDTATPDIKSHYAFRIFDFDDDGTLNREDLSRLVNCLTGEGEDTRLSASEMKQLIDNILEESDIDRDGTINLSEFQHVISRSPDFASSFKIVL
Method in brief: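 Fluorescence polarization with 1 uM CIB1-GST and 100 nM FITC-alphaIIb peptide in HEPES pH 7.4, NaCl, 5 mM CaCl2, Tween20. Compounds at up to 114 uM final, preincubated with protein 15 min; read after 15 min more at RT.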

[8] = molecular target: Calcium and integrin-binding protein 1 (Homo sapiens) (UniProt Q99828); assay: Primary qHTS for Identification of Calcium Integrin Binding Protein 1 (CIB1) Competitor (AID 1508620);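 also: GST tagged CIB1 binding a fluorescein labelled alphaIIb integrin peptide tracer; top concentration of the series differs between compounds; % is scaled to controls: 0 for no effect and ±100 for the full control effect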
Method in brief: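 CIB1-GST (1 uM final) and compound incubated 15 min at room temperature before adding FITC-alphaIIb peptide tracer (100 nM final). Competition for binding read by fluorescence polarization (ex 480, em 540) after another 15 min at room temperature.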

c1ccc2c(c1)CCCC2C1=NCCN1 (stereo not drawn)
inactive: outcome [1] | Potency [2] | outcome [3] | outcome [4] | Potency [5] | Potency [6] | outcome [7]

CC(C)[N+](C)(CCOC(=O)C1c2ccccc2Oc2ccccc21)C(C)C
inactive: outcome [1] | Potency [2] | outcome [3] | outcome [4] | Potency [5] | Potency [6] | outcome [7]

O=c1[nH]c(=O)n([C@H]2C[C@H](O)[C@@H](CO)O2)cc1Br
inactive: outcome [1] | Potency [2] | outcome [3] | outcome [4] | Potency [5] | Potency [6] | outcome [7]

CN(C)C/C=C(/c1ccc(Br)cc1)c1cccnc1
inactive: outcome [1] | Potency [2] | outcome [3] | outcome [4] | Potency [5] | Potency [6] | outcome [7]

Cc1cccc(C)c1NC(=O)C(C)N (stereo not drawn)
inactive: outcome [1] | Potency [2] | outcome [3] | outcome [4] | Potency [5] | Potency [6] | outcome [7]

CCNC(=O)N1CCN(CCCC(c2ccc(F)cc2)c2ccc(F)cc2)CC1
inactive: outcome [1] | Potency [2] | outcome [3] | outcome [4] | Potency [5] | Potency [6] | outcome [7]

COCCc1ccc(OCC(O)CNC(C)C)cc1 (stereo not drawn)
inactive: outcome [1] | Potency [2] | outcome [3] | outcome [4] | Potency [5] | Potency [6] | outcome [7]

OCCN1CCN(CCCN2c3ccccc3C=Cc3ccccc32)CC1
inactive: outcome [1] | Potency [2] | outcome [3] | outcome [4] | Potency [5] | Potency [6] | outcome [7]

COCC(=O)O[C@]1(CCN(C)CCCc2nc3ccccc3[nH]2)CCc2cc(F)ccc2[C@@H]1C(C)C
inactive: outcome [1] | Potency [2] | outcome [3] | outcome [4] | Potency [5] | Potency [6] | outcome [7]

NC/C=C/C(=O)O
inactive: outcome [1] | Potency [2] | outcome [3] | outcome [4] | Potency [5] | Potency [6] | outcome [7] | Potency [8]

O=C1CC2(CCCC2)CC(=O)N1CCCCN1CCN(c2ncccn2)CC1
inactive: outcome [1] | Potency [2] | outcome [3] | outcome [4] | Potency [5] | Potency [6] | outcome [7] | Potency [8]

CN(C(=O)CCCOc1ccc2[nH]c(=O)ccc2c1)C1CCCCC1
inactive: outcome [1] | Potency [2] | outcome [3] | outcome [4] | Potency [5] | Potency [6] | outcome [7] | Potency [8]

CCCNC(C)C(=O)Nc1ccccc1C (stereo not drawn)
inactive: outcome [1] | Potency [2] | outcome [3] | outcome [4] | Potency [5] | Potency [6] | outcome [7] | Potency [8]

COC(=O)[C@H]1[C@H]2C[C@@H]3c4[nH]c5cc(OC)ccc5c4CCN3C[C@H]2C[C@@H](OC(=O)c2cc(OC)c(OC)c(OC)c2)[C@@H]1OC
inactive: outcome [1] | Potency [2] | outcome [3] | outcome [4] | Potency [5] | Potency [6] | outcome [7] | Potency [8]

CCN(Cc1ccncc1)C(=O)C(CO)c1ccccc1 (stereo not drawn)
inactive: outcome [1] | Potency [2] | outcome [3] | outcome [4] | Potency [5] | Potency [6] | outcome [7] | Potency [8]

NCCCNCCSP(=O)(O)O
inactive: outcome [1] | activity change, negative = inhibition [2] 0.628% [at 12.6 µM] | activity change, negative = inhibition [3] 1.47% [at 11.5 µM] | outcome [4] | Potency [5] | Potency [6] | outcome [7] | Potency [8]

COC(=O)C1=C(C)NC(C)=C(C(=O)OC(C)(C)CN(C)CCC(c2ccccc2)c2ccccc2)C1c1cccc([N+](=O)[O-])c1 (stereo not drawn)
inactive: outcome [1] | Potency [2] | outcome [3] | outcome [4] | Potency [5] | Potency [6] | outcome [7] | Potency [8]

Cc1ccc(S(=O)(=O)NC(=O)NN2CCCCCC2)cc1
inactive: outcome [1] | Potency [2] | outcome [3] | outcome [4] | Potency [5] | Potency [6] | outcome [7] | Potency [8]

COC(=O)[C@@H](N)Cc1ccc(O)c(O)c1
inactive: outcome [1] | Potency [2] | outcome [3] | outcome [4] | Potency [5] | Potency [6] | outcome [7] | Potency [8]

CC(=O)Nc1nnc(S(N)(=O)=O)s1
inactive: outcome [1] | Potency [2] | outcome [3] | outcome [4] | Potency [5] | Potency [6] | outcome [7] | Potency [8]

CCN(CC)CCNC(=O)c1cc(S(C)(=O)=O)ccc1OC
inactive: outcome [1] | Potency [2] | outcome [3] | outcome [4] | Potency [5] | Potency [6] | outcome [7] | Potency [8]

CC(=O)OCC1=C(C(=O)O)N2C(=O)[C@@H](NC(=O)Cc3cccs3)[C@H]2SC1
inactive: outcome [1] | Potency [2] | outcome [3] | outcome [4] | Potency [5] | Potency [6] | outcome [7] | Potency [8]

O=C(O)CP(=O)(O)O
inactive: outcome [1] | Potency [2] | outcome [3] | outcome [4] | Potency [5] | Potency [6] | outcome [7] | Potency [8]

CCC(=O)c1ccc2c(c1)N(CCCN(C)C)c1ccccc1S2
inactive: outcome [1] | Potency [2] | outcome [3] | outcome [4] | Potency [5] | Potency [6] | outcome [7] | Potency [8]
